Assay results: the supplement of paper PMC11732987, “Enantioselective OTUD7B fragment discovery through chemoproteomics screening and high-throughput optimisation” (Communications Chemistry, 2025)

Each molecule was assayed against T1, FAM105A (UniProt Q9NUU6) (assay: log2 ratio of Biotin-Ahx-Ub-VS probe labelling (fragment/DMSO); higher = less target engagement (more negative = stronger competition), active = hit call of the paper (q ≤ 0.05, log2 ratio ≤ -1)). Conditions: compound concentration: 200 uM; treatment time: 3 h.
T1 sequence (whole entry): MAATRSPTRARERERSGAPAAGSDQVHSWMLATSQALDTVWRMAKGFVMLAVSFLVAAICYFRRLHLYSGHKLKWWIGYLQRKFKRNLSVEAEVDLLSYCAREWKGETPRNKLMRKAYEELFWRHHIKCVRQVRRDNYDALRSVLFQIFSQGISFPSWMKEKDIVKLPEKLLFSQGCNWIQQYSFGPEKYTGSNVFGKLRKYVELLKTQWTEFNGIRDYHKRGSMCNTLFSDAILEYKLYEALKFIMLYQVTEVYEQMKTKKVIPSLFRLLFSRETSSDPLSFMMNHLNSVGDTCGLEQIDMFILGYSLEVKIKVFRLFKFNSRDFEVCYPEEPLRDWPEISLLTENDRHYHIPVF
Outline: (§1)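 Labelled DUBs were enriched with NeutrAvidin, digested with LysC and trypsin, and run by diaPASEF LC-MS/MS. The labelling used Biotin-Ahx-Ub-VS at 0.5 µM final for 1 h on HEK293T lysate (495 µg per sample) previously treated in triplicate with fragment at 200 µM or vehicle for 3 h. Values are average log2 fragment/vehicle ratios by unpaired t-test on global-median-normalised Spectronaut quantities of proteins with ≥2 unique peptides.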

log2 ratio of Biotin-Ahx-Ub-VS probe labelling, inactive:
O=C(CCl)N1CCCC2CCCCC21 (centres undefined) 0.212
Cc1cccc(N2CCC(NC(=O)CCl)C2=O)c1 (centres undefined) 0.111
CC(O)CC1CCN(C(=O)CCl)CC1 (centres undefined) -0.12
Cc1nc(CC2CCN(C(=O)CCl)CC2)no1 -0.155
CC1Cc2ccccc2N1C(=O)CCl (centres undefined) -0.0636
O=C(CCl)Nc1cccc(C(=O)N2CCSCC2)c1 0.0218
Cl.O=C(CCl)N1CCc2ncncc2C1 0.0971
NC(=O)C(Cc1ccccc1)NC(=O)CCl (centres undefined) -0.0569
CC(NC(=O)CCl)c1csc(-c2ccccc2)n1.Cl (centres undefined) 0.268
Cc1ccc(CC(NC(=O)CCl)c2ccccn2)cc1.Cl (centres undefined) -0.348
O=C(CCl)N[C@H]1CCS(=O)(=O)c2ccccc21 -0.522
O=C(CCl)NCC(=O)N1CCCC1 -0.573
CC(C)n1nccc1NC(=O)CCl 0.00922
Cc1cc(CC(C)NC(=O)CCl)n[nH]1 (centres undefined) 0.19

What follows are molecules tested against OTUB1 (UniProt Q96FW1) in the same assay as above. Conditions: compound concentration: 200 uM; treatment time: 3 h.
Outline: as §1

Sequence of OTUB1 (Q96FW1 whole entry): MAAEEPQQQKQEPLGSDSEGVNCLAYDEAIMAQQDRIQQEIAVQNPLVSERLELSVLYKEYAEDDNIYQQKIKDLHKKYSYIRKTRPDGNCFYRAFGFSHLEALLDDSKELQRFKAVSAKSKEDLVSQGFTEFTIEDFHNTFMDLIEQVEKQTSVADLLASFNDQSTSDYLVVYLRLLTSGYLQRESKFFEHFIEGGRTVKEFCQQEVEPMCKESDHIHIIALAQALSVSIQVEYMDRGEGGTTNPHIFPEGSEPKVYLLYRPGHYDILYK

log2 ratio of Biotin-Ahx-Ub-VS probe labelling, inactive:
COc1cc(Cl)c(C)cc1NC(=O)CCl -0.0736
Cl.O=C(CCl)N1CCN(Cc2ccccc2)CC1 -0.185
Cc1nc(CN2CCN(C(=O)CCl)CC2)cs1 0.0298
O=C(CCl)Nc1cc(Cl)ccc1C(=O)O 0.108
CN(C(=O)CCl)c1nc2ccccc2s1 -0.597
O=C(CCl)NCCc1cccc2ccccc12 0.162
CCCn1nccc1NC(=O)CCl -0.396
CNC(=O)C1CCN(C(=O)CCl)CC1 -0.105
O=C(CCl)N1CCOC(c2cccc(F)c2)C1 (centres undefined) -0.175
Cc1c(C#N)c(NC(=O)CCl)n(Cc2ccco2)c1C 0.0458
O=C(CCl)N1CCC(C(=O)N2CCCCCC2)CC1 0.0563
CN1C(=O)c2ccc(NC(=O)CCl)cc2C1=O 0.0722
C[C@H]1CN(C(=O)CCl)CCN1C(=O)c1cnn(C)c1.Cl -0.204
CC1(NC(=O)CCl)CCS(=O)(=O)C1 (centres undefined) -0.246
O=C(CCl)NCc1ccc(Cl)cc1 0.0283
O=C(CCl)Nc1ccc(N2CCCC2=O)cc1 -0.351
Cc1ncsc1CCNC(=O)CCl 0.885
Cc1cccc(C)c1NC(=O)CCl -0.261
Cc1cccc(C(CNC(=O)CCl)N2CCOCC2)c1.Cl (centres undefined) -0.156
Cc1cccc(NC(=O)CCl)c1C 0.0184
Cc1cc(C2CCCN2C(=O)CCl)nn1C.Cl (centres undefined) -0.0124
O=C(CCl)N1CCCC2CCCCC21 (centres undefined) 0.0815
Cc1cccc(N2CCC(NC(=O)CCl)C2=O)c1 (centres undefined) -0.325
CC(O)CC1CCN(C(=O)CCl)CC1 (centres undefined) 0.128
Cc1nc(CC2CCN(C(=O)CCl)CC2)no1 -0.686
CC1Cc2ccccc2N1C(=O)CCl (centres undefined) -0.626
O=C(CCl)Nc1cccc(C(=O)N2CCSCC2)c1 -0.523
Cl.O=C(CCl)N1CCc2ncncc2C1 -0.263
NC(=O)C(Cc1ccccc1)NC(=O)CCl (centres undefined) 0.128
CC(NC(=O)CCl)c1csc(-c2ccccc2)n1.Cl (centres undefined) -0.0384
Cc1ccc(CC(NC(=O)CCl)c2ccccn2)cc1.Cl (centres undefined) -0.0206
O=C(CCl)N[C@H]1CCS(=O)(=O)c2ccccc21 0.161
O=C(CCl)NCC(=O)N1CCCC1 -0.202
CC(C)n1nccc1NC(=O)CCl -0.27
Cc1cc(CC(C)NC(=O)CCl)n[nH]1 (centres undefined) 0.11
